From PubChem BioAssay AID1159580 (chemical genetic matrix, 2015)
Several values for one entry are separate records, joined by “and”; a condition that tells them apart may be missing. Equal values may be shown once. The campaign covered roughly 5,500 compounds. About 2,000 (36%) were called active. Inconclusive results (about 18%) are left out. Cut-off read from the data, not from the text of the source: active = normalized growth mostly below about 0.91 (no sharp cut-off); inconclusive = no clear call, values can overlap the other calls; inactive = mostly above about 0.92. Some of the results follow.

Assay: chemical genetic growth profiling, strain panel (AID 1159580);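 note: tested at 20 µM; growth read once vehicle control cultures reached saturation at 30 °C; 1 = growth at the plate median or of vehicle wells; lower values mean less growth of the strain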
Details: S. cerevisiae deletion strains, growth OD

Measured: normalized growth

O=c1c(-c2ccc(O)cc2)coc2cc(O)ccc12
inactive: locus YAL013W, strain DEP1, stronger effect = lower value 0.964 | locus YAL021C, strain ccr4, stronger effect = lower value 0.996 | locus YAL026C, strain drs2, stronger effect = lower value 0.983 | locus YAL030W, strain snc1, stronger effect = lower value 0.989 | locus YAL040C, strain CLN3, stronger effect = lower value 1.01 | locus YBL061C, strain skt5, stronger effect = lower value 0.983 | locus YBR009C, strain hhf1, stronger effect = lower value 0.97 | locus YBR021W, strain FUR4, stronger effect = lower value 0.924 | locus YBR023C, strain chs3, stronger effect = lower value 0.978 | locus YBR171W, strain sec66, stronger effect = lower value 0.969 | locus YBR229C, strain ROT2, stronger effect = lower value 1.01 | locus YBR231C, strain swc5, stronger effect = lower value 0.986 | locus YBR279W, strain paf1, stronger effect = lower value 0.999 | locus YCL011C, strain gbp2, stronger effect = lower value 0.98 | locus YCL016C, strain dcc1, stronger effect = lower value 0.977 | locus YCL029C, strain bik1, stronger effect = lower value 0.983 | locus YCL061C, strain MRC1 (second series), stronger effect = lower value 1.01 | locus YCL061C, strain MRC1, stronger effect = lower value 0.975 | locus YCL069W, strain vba3, stronger effect = lower value 0.995 | locus YCR088W, strain abp1, stronger effect = lower value 0.987 | locus YDL005C, strain med2, stronger effect = lower value 0.976 | locus YDL035C, strain GPR1, stronger effect = lower value 1.01 | locus YDL040C, strain nat1, stronger effect = lower value 0.987 | locus YDL074C, strain BRE1, stronger effect = lower value 0.97 | locus YDL101C, strain DUN1, stronger effect = lower value 1.01 | locus YDL134C, strain PPH21, stronger effect = lower value 1 | locus YDL185W, strain tfp1, stronger effect = lower value 0.987 | locus YDL192W, strain arf1, stronger effect = lower value 1.01 | locus YDR001C, strain nth1, stronger effect = lower value 0.984 | locus YDR069C, strain doa4, stronger effect = lower value 0.985 | locus YDR101C, strain arx1, stronger effect = lower value 0.964 | locus YDR137W, strain rgp1, stronger effect = lower value 1 | locus YDR150W, strain NUM1, stronger effect = lower value 0.984 | locus YDR159W, strain sac3, stronger effect = lower value 0.974 | locus YDR162C, strain NBP2, stronger effect = lower value 1 | locus YDR195W, strain ref2 1.04 | locus YDR297W, strain sur2, stronger effect = lower value 0.978 | locus YDR318W, strain mcm21, stronger effect = lower value 0.99 | locus YDR334W, strain swr1, stronger effect = lower value 1 | locus YDR335W, strain msn5, stronger effect = lower value 0.992 | locus YDR363W, strain ESC2, stronger effect = lower value 1.01 | locus YDR388W, stronger effect = lower value 0.98 | locus YDR392W, strain spt3, stronger effect = lower value 0.849 | locus YDR502C, strain sam2, stronger effect = lower value 0.951 | locus YEL003W, strain gim4, stronger effect = lower value 0.989 | locus YEL037C, strain rad23, stronger effect = lower value 0.985 | locus YEL061C, strain CIN8 (second series), stronger effect = lower value 0.996 | locus YEL061C, strain CIN8, stronger effect = lower value 1.01 | locus YER002W, strain NOP16, stronger effect = lower value 0.992 | locus YER015W, strain faa2, stronger effect = lower value 0.993 | locus YER016W, strain bim1, stronger effect = lower value 0.982 | locus YER110C, stronger effect = lower value 0.974 | locus YER111C, strain swi4, stronger effect = lower value 0.98 | locus YER155C, strain BEM2 (second series), stronger effect = lower value 0.972 | locus YER155C, strain BEM2, stronger effect = lower value 0.992 | locus YER167W, strain BCK2, stronger effect = lower value 1 | locus YFR010W, strain ubp6, stronger effect = lower value 0.982 | locus YGL078C, strain dbp3, stronger effect = lower value 0.977 | locus YGL086W, strain mad1, stronger effect = lower value 0.969 | locus YGL167C, strain pmr1, stronger effect = lower value 0.981 | locus YGL173C, strain kem1, stronger effect = lower value 0.971 | locus YGL227W, strain vid30, stronger effect = lower value 0.984 | locus YGL240W, strain doc1, stronger effect = lower value 0.958 | locus YGL248W, strain PDE1, stronger effect = lower value 1.01 | locus YGL253W, strain hxk2, stronger effect = lower value 0.956 | locus YGR078C, strain PAC10, stronger effect = lower value 0.965 and 1.01 | locus YGR135W, strain pre9, stronger effect = lower value 0.957 | locus YGR229C, strain SMI1, stronger effect = lower value 0.974 | locus YGR252W, strain gcn5, stronger effect = lower value 0.825 | locus YHR013C, strain ard1, stronger effect = lower value 0.959 | locus YHR027C, strain rpn1, stronger effect = lower value 0.995 | locus YHR030C, strain SLT2, stronger effect = lower value 1.01 and 1.02 | locus YHR079C, strain IRE1 (second series), stronger effect = lower value 0.993 | locus YHR079C, strain IRE1, stronger effect = lower value 0.999 | locus YHR094C, strain hxt1, stronger effect = lower value 0.99 | locus YHR129C, strain ARP1, stronger effect = lower value 1.01 | locus YHR142W, strain chs7, stronger effect = lower value 0.943 | locus YHR200W, strain rpn10, stronger effect = lower value 0.979 | locus YIL066C, strain RNR3, stronger effect = lower value 1.02 | locus YIL073C, strain SPO22, stronger effect = lower value 0.951 | locus YIL125W, strain kgd1, stronger effect = lower value 0.988 | locus YIR030C, strain dcg1, stronger effect = lower value 0.978 | locus YJL092W, strain hpr5, stronger effect = lower value 0.981 | locus YJL095W, strain BCK1 (second series), stronger effect = lower value 0.98 | locus YJL095W, strain BCK1, stronger effect = lower value 0.977 and 1.03 | locus YJL115W, strain asf1, stronger effect = lower value 0.994 | locus YJL129C, strain trk1, stronger effect = lower value 0.969 | locus YJL134W, strain LCB3, stronger effect = lower value 1.01 | locus YJL154C, strain vps35, stronger effect = lower value 0.986 | locus YJL164C, strain tpk1, stronger effect = lower value 0.966 | locus YJL166W, strain qcr8, stronger effect = lower value 0.963 | locus YJL168C, strain set2, stronger effect = lower value 0.99 | locus YJL187C, strain SWE1 (second series), stronger effect = lower value 0.987 | locus YJL187C, strain SWE1, stronger effect = lower value 0.984 | locus YJR043C, strain POL32, stronger effect = lower value 0.994 | locus YJR066W, strain TOR1, stronger effect = lower value 0.989 | locus YKL009W, strain mrt4, stronger effect = lower value 0.951 | locus YKL068W, stronger effect = lower value 1 | locus YKL085W, strain MDH1 (second series), stronger effect = lower value 1.01 | locus YKL085W, strain MDH1, stronger effect = lower value 1.01 | locus YKL160W, strain elf1, stronger effect = lower value 0.971 | locus YKR001C, strain vps1, stronger effect = lower value 0.963 | locus YKR026C, strain gcn3, stronger effect = lower value 0.976 | locus YKR091W, strain srl3, stronger effect = lower value 0.982 | locus YLL001W, strain dnm1, stronger effect = lower value 0.945 | locus YLL026W, stronger effect = lower value 0.976 | locus YLL041C, strain sdh2, stronger effect = lower value 0.986 | locus YLR027C, strain aat2, stronger effect = lower value 0.973 | locus YLR039C, strain RIC1, stronger effect = lower value 1.05 | locus YLR058C, strain SHM2, stronger effect = lower value 1 | locus YLR102C, strain apc9, stronger effect = lower value 0.998 | locus YLR113W, strain HOG1, stronger effect = lower value 0.933 | locus YLR221C, strain rsa3, stronger effect = lower value 0.953 | locus YLR258W, strain gsy2, stronger effect = lower value 0.978 | locus YLR262C, strain YPT6 (second series), stronger effect = lower value 0.969 | locus YLR262C, strain YPT6, stronger effect = lower value 1.09 | locus YLR268W, strain sec22, stronger effect = lower value 0.949 | locus YLR320W, strain mms22, stronger effect = lower value 0.939 | locus YLR330W, strain CHS5, stronger effect = lower value 1 | locus YLR342W, strain FKS1 (second series), stronger effect = lower value 0.997 | locus YLR342W, strain FKS1, stronger effect = lower value 0.987 | locus YLR357W, strain rsc2, stronger effect = lower value 0.941 | locus YLR370C, strain arc18, stronger effect = lower value 0.982 | locus YLR371W, strain rom2, stronger effect = lower value 0.985 | locus YLR384C, strain iki3, stronger effect = lower value 1 | locus YLR418C, strain cdc73, stronger effect = lower value 0.888 | locus YML016C, strain PPZ1, stronger effect = lower value 1.02 | locus YML032C, strain rad52, stronger effect = lower value 0.977 | locus YML120C, strain ndi1, stronger effect = lower value 0.991 | locus YML124C, strain tub3, stronger effect = lower value 0.98 | locus YMR058W, strain fet3, stronger effect = lower value 0.981 | locus YMR078C, strain ctf18, stronger effect = lower value 0.979 | locus YMR125W, strain sto1, stronger effect = lower value 0.99 | locus YMR129W, stronger effect = lower value 0.989 | locus YMR205C, strain PFK2, stronger effect = lower value 0.957 | locus YMR223W, strain ubp8, stronger effect = lower value 0.978 | locus YMR231W, strain pep5, stronger effect = lower value 0.992 | locus YMR307W, strain GAS1, stronger effect = lower value 0.951 and 1.01 | locus YNL067W, strain RPL9B, stronger effect = lower value 0.966 | locus YNL071W, strain lat1, stronger effect = lower value 0.979 | locus YNL128W, strain TEP1, stronger effect = lower value 1 | locus YNL153C, strain GIM3, stronger effect = lower value 0.982 and 1.04 | locus YNL175C, strain NOP13, stronger effect = lower value 0.994 | locus YNL183C, strain NPR1, stronger effect = lower value 0.993 | locus YNL197C, strain WHI3, stronger effect = lower value 0.979 | locus YNL209W, strain ssb2, stronger effect = lower value 0.99 | locus YNL224C, strain SQS1, stronger effect = lower value 1 | locus YNL233W, strain BNI4, stronger effect = lower value 0.966 | locus YNL248C, strain rpa49, stronger effect = lower value 0.97 | locus YNL250W, strain rad50, stronger effect = lower value 1.01 | locus YNL271C, strain bni1, stronger effect = lower value 0.985 | locus YNL298W, strain CLA4, stronger effect = lower value 0.997 | locus YNL307C, strain MCK1, stronger effect = lower value 0.97 | locus YNL322C, strain KRE1 (second series), stronger effect = lower value 0.966 | locus YNL322C, strain KRE1, stronger effect = lower value 1 | locus YNR049C, strain mso1, stronger effect = lower value 0.985 | locus YNR052C, strain pop2, stronger effect = lower value 0.988 | locus YOL006C, strain TOP1, stronger effect = lower value 0.931 | locus YOL012C, strain htz1 0.695 | locus YOL147C, strain pex11, stronger effect = lower value 0.982 | locus YOR001W, strain rrp6, stronger effect = lower value 1 | locus YOR061W, strain CKA2, stronger effect = lower value 1.02 | locus YOR069W, strain VPS5, stronger effect = lower value 1.01 | locus YOR070C, strain gyp1, stronger effect = lower value 0.982 | locus YOR080W, strain dia2, stronger effect = lower value 0.98 | locus YOR083W, strain WHI5 (second series), stronger effect = lower value 1.05 | locus YOR083W, strain WHI5, stronger effect = lower value 0.945 | locus YOR106W, strain vam3, stronger effect = lower value 0.954 | locus YOR136W, strain idh2, stronger effect = lower value 0.97 | locus YOR144C, strain elg1, stronger effect = lower value 0.985 | locus YOR184W, strain ser1, stronger effect = lower value 0.935 | locus YOR231W, strain MKK1, stronger effect = lower value 1.03 | locus YOR265W, strain rbl2, stronger effect = lower value 0.985 | locus YOR270C, strain vph1, stronger effect = lower value 0.913 | locus YOR290C, strain snf2, stronger effect = lower value 0.902 | locus YOR316C, strain cot1, stronger effect = lower value 0.986 | locus YPL051W, strain arl3, stronger effect = lower value 0.988 | locus YPL055C, strain LGE1, stronger effect = lower value 0.958 | locus YPL078C, strain atp4, stronger effect = lower value 0.956 | locus YPL106C, strain sse1, stronger effect = lower value 0.935 | locus YPL240C, strain hsp82, stronger effect = lower value 1 | locus YPL241C, strain CIN2, stronger effect = lower value 1 | locus YPL256C, strain CLN2, stronger effect = lower value 0.992 | locus YPR119W, strain clb2, stronger effect = lower value 0.984 | locus YPR141C, strain kar3, stronger effect = lower value 0.997 | locus YPR163C, strain tif3, stronger effect = lower value 0.982 | locus YPR167C, strain met16, stronger effect = lower value 0.984 | strain wtn01, stronger effect = lower value 0.953
